From PubChem
Most compounds without a hit are left out; they make up all but 3.1% or so of the library.
MEKK3 PB1 HTS: modulators (inhibitors or enhancers) of MEK5 binding to human MEKK3 PB1 domain; binding response (% of control), % at 10 µM; 290,000 compounds, 1.4% hits; bead-based flow cytometry, Alexa488-MEK5 binding to MEKK3; actives lie on both sides; 0 = blocked by unlabeled MEK5, 100 = vehicle;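 active = binding response more than 3 SD above or below the average of its plate-row segment, actives on both sides; inconclusive = wells at one plate position flagged as instrument error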;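 note: Alexa488 bead fluorescence after subtracting the streptavidin-only scavenger bead signal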
Target sequence (Q99759 whole entry, looked up, the tested form may be a part): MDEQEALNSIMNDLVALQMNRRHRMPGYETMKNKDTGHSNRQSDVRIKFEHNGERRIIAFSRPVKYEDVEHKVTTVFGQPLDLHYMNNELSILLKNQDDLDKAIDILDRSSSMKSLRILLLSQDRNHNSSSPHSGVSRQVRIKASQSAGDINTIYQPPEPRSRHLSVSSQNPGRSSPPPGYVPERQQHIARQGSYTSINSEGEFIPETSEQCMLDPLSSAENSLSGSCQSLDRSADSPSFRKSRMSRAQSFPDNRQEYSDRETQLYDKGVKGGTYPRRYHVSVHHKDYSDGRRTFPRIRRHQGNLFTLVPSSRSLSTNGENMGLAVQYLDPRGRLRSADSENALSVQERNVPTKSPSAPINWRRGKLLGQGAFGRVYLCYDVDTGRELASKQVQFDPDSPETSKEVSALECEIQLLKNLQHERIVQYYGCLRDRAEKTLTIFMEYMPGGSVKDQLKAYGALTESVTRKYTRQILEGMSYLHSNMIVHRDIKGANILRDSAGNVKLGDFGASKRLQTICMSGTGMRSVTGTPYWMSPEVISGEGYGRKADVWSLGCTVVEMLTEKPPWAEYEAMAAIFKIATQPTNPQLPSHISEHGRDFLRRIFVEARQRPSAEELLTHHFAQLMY
ATG4B inhibitor: blocks human ATG4B protease cleavage of LC3 substrate | Q9Y4P1 | ATG4B cleavage of LC3-PLA2, NBD-HPC fluorescence, 1 h | inhibition, % at 8.33 µM | 340,000 compounds, 0.51% hits | AID 504462; in the data active = inhibition above about 40%
PREPL inh: human PREPL enzyme inhibition. recombinant PREPL, fluorescence polarization activity-based probe. inhibition, % at 5.96 µM. 320,000 compounds, 0.68% hits. AID 2751
MEKK2 WT-MEK5: raises or lowers MEK5 binding to wildtype human MEKK2 PB1 domain. Q9Y2U5. bead flow cytometry, Alexa488-MEK5 binding to MEKK2 WT; actives lie on both sides. binding response (% of control), % at 10 µM. 290,000 compounds, 1.1% hits. AID 1531; in the data active = binding response below about 67% or above about 130%; inconclusive = no clear call, values can overlap the other calls; inactive = in between
MEKK2mut PB1 HTS: signal of MEK5 binding to mutant human MEKK2 PB1 domain | bead flow cytometry, Alexa488-MEK5 binding to MEKK2 mutant | 290,000 compounds, 0.35% hits | AID 1530 | percent response, % at 10 µM; in the data active = percent response above about 24%, passing the limit was not always enough
UBC13 polyUb: blocks human UBC13 polyubiquitin chain formation | P61088 | TR-FRET | inhibition, % at 20 µM | 330,000 compounds, 0.47% hits; in the data active = inhibition above about 45%, passing the limit was not always enough; inconclusive = no clear call, values can overlap the other calls
Target sequence (P61088 whole entry, looked up): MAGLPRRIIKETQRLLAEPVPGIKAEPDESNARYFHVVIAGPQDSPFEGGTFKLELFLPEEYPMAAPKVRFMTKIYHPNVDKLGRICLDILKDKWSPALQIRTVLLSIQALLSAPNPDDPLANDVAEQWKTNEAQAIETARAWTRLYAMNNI
PREPL confirm: confirmation of human PREPL enzyme inhibitors. shares compounds with PREPL inh. recombinant PREPL, fluorescence polarization activity probe. inhibition, % at 5.96 µM. 2,000 compounds, 67% hits
Casp3 UBC13 ctr: caspase-3 inhibition (UBC13 counter-screen); shares compounds with UBC13 polyUb; inhibition, % at 20 µM; Recombinant caspase-3, Caspase-Glo 3/7 luminescence, 60 min; 1,400 compounds, 4% hits; AID 488856;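 active = mean inhibition across replicates above about 26%, limit read from the data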
UBC13 conf: human UBC13 polyubiquitin inhibition, confirmed. shares compounds with UBC13 polyUb. UBC13 polyubiquitination, TR-FRET, biochemical. inhibition, % at 10 µM. 1,400 compounds, 68% hits. AID 488859; in the data active = inhibition above about 45%; inconclusive = no clear call, values can overlap the other calls
ATG4B confirm: ATG4B (human) inhibition, single-dose confirmed; shares compounds with ATG4B inhibitor; ATG4B protease fluorescent substrate cleavage assay; inhibition, % at 8.33 µM; 320 compounds, 92% hits; in the data active = inhibition above about 39%
PLA2 ctr: inhibits human PLA2, flagging false ATG4B inhibitors. AID 588402. inhibition, % at 8.33 µM. shares compounds with ATG4B inhibitor. purified PLA2, NBD-C6-HPC fluorescence, 45 min. 1,600 compounds, 66% hits; in the data active = inhibition above about 50%
Large screens that a line does not name were inactive (follow-up assays come after a bar, where shown). Cut-off read from the data, not from the text of the source, unless noted: active = inhibition above about 43%; inactive = the rest.

CCN(Cc1ccccc1)S(=O)(=O)c1ccc(C(=O)N(CCCN(C)C)c2nc3cc4c(cc3s2)OCCO4)cc1	UBC13 polyUb 96 (no result: MEKK3 PB1 HTS, MEKK2 WT-MEK5, MEKK2mut PB1 HTS) | Casp3 UBC13 ctr inactive | UBC13 conf 114
CN(Cc1ccco1)C(=O)c1ccc(OC2CCN(Cc3ccccn3)CC2)cc1	none
Cc1cc(NS(=O)(=O)c2ccc(Nc3nc(-c4sc(NC(=O)c5ccccc5)nc4C)cs3)cc2)no1	PREPL inh 66.2 (no result: ATG4B inhibitor) | PREPL confirm 62.6
O=C(NC1CCSc2ccccc21)c1cccc(OC(F)F)c1 (stereo not given)	none
COc1ccccc1-c1nc(S(=O)(=O)c2ccccc2)c(N2CCCCC2)o1	none
O=C(CSc1ccccc1)NCC1(N2CCOCC2)CCCCC1	none (no result: MEKK3 PB1 HTS, MEKK2 WT-MEK5, MEKK2mut PB1 HTS)
Cc1ccc(NC(=O)Cc2nnc(SCC(=O)NC3=NCCS3)n2C)cc1	none
CCCCCCCNC(=O)C1(CC2CC(c3cccc(Br)c3)=NO2)CCN(C(=O)CCCCCBr)CC1 (stereo not given)	UBC13 polyUb 45.1 (no result: MEKK3 PB1 HTS, MEKK2 WT-MEK5, MEKK2mut PB1 HTS) | Casp3 UBC13 ctr inactive | UBC13 conf inactive
CN(C)CCCN(C(=O)c1ccc(C(=O)c2ccccc2)cc1)c1nc2cc3c(cc2s1)OCO3	MEKK2 WT-MEK5 170, MEKK2mut PB1 HTS 38, UBC13 polyUb 72 | Casp3 UBC13 ctr inactive | UBC13 conf 106
COc1ccc(CNn2c(C)nc3ccccc3c2=O)cc1	UBC13 polyUb 47.0 | Casp3 UBC13 ctr inactive | UBC13 conf 48.9
C#CC(C)OC(=O)Nc1cnccc1C(F)(F)F (stereo not given)	none
CN(C)CCOc1ccc(-c2c(-c3ccccc3)sc3ccccc23)cc1	UBC13 polyUb 82 (no result: MEKK3 PB1 HTS, MEKK2 WT-MEK5, MEKK2mut PB1 HTS) | Casp3 UBC13 ctr inactive | UBC13 conf 90
CCC(C)(C)NC(=O)CN(Cc1ccccc1)C(=O)CCC(=O)Nc1nccs1	none
C#CCOCCOCCOCCNc1nc(N2CCN(C(=O)[C@H](CCCN=C(N)N)n3cc(C(N)[C@@H](C)CC)nn3)CC2)nc(N2CCN(C(=O)[C@H](CCCCN)n3cc([C@@H](N)[C@H](C)CC)nn3)CC2)n1 (stereo not given in full)	UBC13 polyUb 94.8 (no result: MEKK3 PB1 HTS, MEKK2 WT-MEK5, MEKK2mut PB1 HTS) | Casp3 UBC13 ctr inactive | UBC13 conf 88.4
COc1ccc(-c2cc3ccccc3oc2=O)cc1NC(=S)NC(=O)c1ccc2c(c1)OCCO2	UBC13 polyUb 49 | Casp3 UBC13 ctr inactive | UBC13 conf 46
COC(=O)c1cc(S(=O)(=O)NCc2cc(OC)c(OC)c(OC)c2)cn1C	none
C#CCOCCOCCOCCNc1nc(N2CCN(C(=O)[C@H](Cc3ccc(O)cc3)n3cc([C@@H](N)C(C)CC)nn3)CC2)nc(N2CCN(C(=O)[C@H](CCCCN)n3cc([C@@H](N)CC(C)C)nn3)CC2)n1 (stereo not given in full)	UBC13 polyUb 58.5 (no result: ATG4B inhibitor) | Casp3 UBC13 ctr inactive | UBC13 conf 50.3
CN(C)CCCN(C(=O)c1ccc(S(=O)(=O)N2CCCCC2)cc1)c1nc2cc3c(cc2s1)OCO3	UBC13 polyUb 55 | Casp3 UBC13 ctr inactive | UBC13 conf 90
C=CCn1c(=O)c(C(=O)Nc2ccccc2S(N)(=O)=O)c(O)c2ccccc21	UBC13 polyUb 46 | Casp3 UBC13 ctr inactive | UBC13 conf inactive
O=c1[nH]c(CN2CCN(c3ccc([N+](=O)[O-])cc3)CC2)nc2ccsc12	PREPL inh 46.1 | PREPL confirm inactive
CCOc1ccc(NS(=O)(=O)c2cc(C(=O)NCCCN3CCOCC3)ccc2C)cc1	UBC13 polyUb 73.6 (no result: MEKK3 PB1 HTS, MEKK2 WT-MEK5, MEKK2mut PB1 HTS) | Casp3 UBC13 ctr inactive | UBC13 conf 94.1
CCC(C(=O)NC1CCCC1)N(C(=O)Cn1nnc(-c2cccs2)n1)c1cnc2ccccc2c1 (stereo not given)	none
CN1CCN(S(=O)(=O)c2cccc(C(=O)N(C)CC(=O)Nc3ccc(Cl)c(Cl)c3)c2)CC1	none (no result: MEKK3 PB1 HTS, PREPL inh, MEKK2 WT-MEK5, MEKK2mut PB1 HTS, UBC13 polyUb)
COc1ccc(OC)c(C(C)NC(=O)C(C)n2cc([N+](=O)[O-])cn2)c1 (stereo not given)	none (no result: MEKK3 PB1 HTS, MEKK2 WT-MEK5, MEKK2mut PB1 HTS)
CCn1cc(CN2CCCC(C(=O)Nc3ccc(-c4cscn4)cc3)C2)cn1 (stereo not given)	none
COc1ccc(C(=O)CSc2ccc(-c3ccccc3)nn2)cc1	none
CN(C)CCCN(C(=O)c1ccc2c(c1)CCCC2)c1nc2c(F)cccc2s1	none
CCCCOC(=O)Cn1c(=O)n(CC(=O)OCCCC)c2ccccc21	none
Cc1cccc(-n2c(C)cc(/C=C3\C(=N)N4N=C(CC(C)C)SC4=NC3=O)c2C)c1	none
NCCCC[C@@H](C(=O)N1CCNCC1)n1cc(CN)nn1	UBC13 polyUb 59.8 (no result: MEKK3 PB1 HTS, MEKK2 WT-MEK5, MEKK2mut PB1 HTS) | Casp3 UBC13 ctr inactive | UBC13 conf 46.6
CCC(=O)c1cc2c(C)cc(=O)oc2c(C)c1O	UBC13 polyUb 45 | Casp3 UBC13 ctr inactive | UBC13 conf inconclusive
CC1(c2ccc(Cl)cc2Cl)NC(=O)N(CC(=O)Nc2ccc3[nH]c(=O)[nH]c3c2)C1=O (stereo not given)	none (no result: MEKK3 PB1 HTS, MEKK2 WT-MEK5, MEKK2mut PB1 HTS)
Cc1ccc(NC(=O)C[n+]2ccn(C3=C([O-])c4ccccc4C3=O)c2)cc1	UBC13 polyUb 74 | Casp3 UBC13 ctr inactive | UBC13 conf 65
C#CCOCCOCCOCCNc1nc(N2CCN(C(=O)[C@H](CCCCN)n3cc([C@@H](N)[C@H](C)CC)nn3)CC2)nc(N2CCN(C(=O)[C@H](CCC(=O)O)n3cc([C@@H](N)CCCCN)nn3)CC2)n1	UBC13 polyUb 101.4 (no result: MEKK3 PB1 HTS, MEKK2 WT-MEK5, MEKK2mut PB1 HTS) | Casp3 UBC13 ctr inactive | UBC13 conf 109.3
c1ccc(CNc2nc(-c3ccccn3)nc3ccccc23)cc1	PREPL inh 67.3 | PREPL confirm 63.8
COc1ccc(CC(=O)Nc2cccc(S(=O)(=O)N3CCOCC3)c2)cc1OC	none (no result: MEKK3 PB1 HTS, MEKK2 WT-MEK5, MEKK2mut PB1 HTS)
CC(C)=CCc1c(O)cc(O)c2c(=O)c(O[C@@H]3O[C@@H](C)[C@H](O)[C@@H](O)[C@H]3O)c(-c3ccc(O)cc3)oc12	UBC13 polyUb 86.1 | Casp3 UBC13 ctr inactive | UBC13 conf 78.0
COc1cc(NC(=O)C[n+]2ccc(C(=O)c3ccccc3)cc2)cc(OC)c1	PREPL inh 49.2 (no result: MEKK3 PB1 HTS, MEKK2 WT-MEK5, MEKK2mut PB1 HTS) | PREPL confirm inactive
O=C(COC(=O)c1cc(Cl)ccc1O)NC(=O)NCc1ccccc1	UBC13 polyUb 50 (no result: MEKK3 PB1 HTS, MEKK2 WT-MEK5, MEKK2mut PB1 HTS) | Casp3 UBC13 ctr inactive | UBC13 conf inconclusive
CN(C)CCCN(C(=O)/C=C/c1cccs1)c1nc2c(F)cccc2s1	none (no result: PREPL inh, UBC13 polyUb)
O=C(NCc1ccc(F)cc1)C1CCN(S(=O)(=O)c2ccc3c(c2)OCCCO3)CC1	none
O=C(CCc1nnc2ccc(N3CCCC3)nn12)Nc1ccc(F)c(F)c1	UBC13 polyUb 50 | Casp3 UBC13 ctr inactive | UBC13 conf inconclusive
N#Cc1sc2nc(-c3cccs3)cc(-c3ccc(F)cc3)c2c1N	UBC13 polyUb 59 | Casp3 UBC13 ctr inactive | UBC13 conf inactive
